Measurements reported in PMC5540273 (PLoS ONE, 2017).

system: BRSK2; details: concentration: 1 μM, replicates: in singlicate; n = 1
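Note: KINOMEscan kinase panel screen.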

Structure (SMILES)	%Inh
COC(=O)Nc1nc2ccc(Oc3ccc(NC(=O)Nc4cc(C(F)(F)F)ccc4F)cc3)cc2[nH]1.Cl [GW654607]	0%
CN(c1ccc(NC(=O)N2CCN(CCCN3CCOCC3)CC2)cc1)c1ccnc(Nc2ccc(CS(C)(=O)=O)cc2)n1.Cl [GW830899]	25%
CCn1c(-c2nonc2N)nc2c(-c3ccccc3)ncc(OCCCN)c21.O=C(O)C(F)(F)F.O=C(O)C(F)(F)F [GSK260205]	0%
COc1cc(Nc2nccc(N3CCC(NC(=O)Nc4ccc5c(c4)OCO5)C3)n2)cc(OC)c1OC (stereo not shown) [GSK1379766]	0%
Cc1ccc(NC(=O)c2ccnc(N3CCCCC3)c2)cc1-c1ccc(C(=O)NCC2CC2)cc1 [GW775610]	6%
COC(=O)Nc1nc2ccc(Oc3ccc(CC(=O)Nc4cc(C(F)(F)F)ccc4F)cc3)cc2[nH]1 [GW680903]	0%
COc1ccc(NC(=O)c2ccoc2)cc1-c1ccc(C(=O)NCC2CC2)cc1 [GW810437]	4%
Cc1cccc(Nc2nc(NCCN)ncc2C(N)=O)c1 [GSK1292139]	0%
Cl.N#CCc1ccc(Nc2nccc(Nc3ccc(Oc4ccccc4)cc3)n2)cc1 [GW639905]	0%
Fc1cc(Cl)ccc1Nc1ccnc2cc(-c3ccc(CN4CCSCC4)o3)ccc12 [GW560106]	0%
NCCC(NC(=O)c1cc(Br)c(-c2ccnc3[nH]ccc23)s1)c1ccccc1.O=C(O)C(F)(F)F.O=C(O)C(F)(F)F (stereo not shown) [GSK1307810]	19%
O=C(O)C(F)(F)F.O=c1[nH]ccc2nc(N[C@@H]3CCNC3)nc(Nc3ccc4c(c3)S(=O)(=O)CC4)c12 [GSK2181306]	46%
Cc1ccccc1CC(=O)N1CCc2cc(-c3cn(C)c4ncnc(N)c34)ccc21 [GSK2603346]	0%
CCNC(=O)/C=C/c1n[nH]c2cc(Sc3ccccc3C(=O)NC)ccc12	24%
Nc1ncc(-c2ccc3nccc(-c4ccncc4)c3c2)cc1S(=O)(=O)N1CCCCC1 [GSK1693850]	0%
CS(=O)(=O)c1cccc(CNc2nc(Nc3ccc4c(c3)CCC(=O)N4)ncc2C(F)(F)F)c1	0%
COc1ccc(C)c(Nc2ccnc(Nc3ccc(-c4cnc[nH]4)cc3)n2)c1.Cl [GW784041]	9%
O=C(O)C(F)(F)F.O=c1[nH]ccc2nc(N[C@@H]3CCNC3)nc(Nc3cc(Cl)cc(Cl)c3)c12 [GSK2188764]	8%
Cl.Cl.NC(CNC(=O)c1cc(Br)c(-c2ccnc3[nH]ccc23)s1)c1ccccc1 (stereo not shown) [GSK1322949]	40%
COC(=O)Nc1nc2cc(Oc3ccc(NC(=O)Nc4cccc(SC)c4)cc3)ccc2[nH]1.Cl [GW697999]	10%
CCOc1nccc(-c2c(-c3ccc(F)cc3)ncn2C2CCNCC2)n1 [SB-249175]	11%
Cl.Cl.NCC(NC(=O)c1cc(-c2cccnc2)c(-c2ccnc3[nH]ccc23)s1)c1ccccc1 (stereo not shown) [GSK1323434]	0%
Nc1ncnc2scc(-c3ccc(NC(=O)Cc4cc(F)ccc4F)cc3)c12.O=C(O)C(F)(F)F [SB-731254-M]	38%
Cn1cc(-c2ccc3c(c2)CCN3C(=O)Cc2cc(F)cc(C(F)(F)F)c2)c2c(N)ncnc21 [GSK2635225]	5%
COc1cccc2c(-c3ccncc3)c(-c3ccc(F)cc3)nn12 [GW468513]	0%
COc1cccc(NC(=O)NCCNc2ccnc(Nc3ccc(F)cc3)n2)c1 [GSK1379879]	0%
Cn1cc(-c2ccc3c(c2)CCN3C(=O)Cc2cc(F)cc(F)c2F)c2c(N)ncnc21 [GSK2634140]	0%
CN(C)CCOc1ccc(-c2cc(-c3ccc(Cl)c(O)c3)c(-c3ccncc3)[nH]2)cc1.Cl.Cl [SB-684387]	0%
